We go through nine compounds from PubChem BioAssay (NCI).

The panel holds about 79,000 compounds, 15% with a hit somewhere; the sample as a whole holds those more often. Values without a mark were called inactive. The source made the active and inactive calls. No stated cut-off is given here; in the data, active means growth inhibition above about 70%; inactive means the rest.

Assay [1] in a line: NCI Yeast Anticancer Drug Screen. Data for the rad50 strain (AID 155).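 Further: 0% = growth of vehicle-only cultures of the same strain.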 The conditions noted are these: S. cerevisiae rad50 strain growth inhibition, hits give high values. Put shortly:
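Cells are treated with compound, grown, and their growth is then scored against vehicle-only cultures of the same repair-deficient yeast strain.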

Assay [2] in a line: NCI Yeast Anticancer Drug Screen. Data for the mec2-1 strain (AID 157). The conditions noted are these: S. cerevisiae mec2-1 strain, hits give high values. Put shortly:
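mec2-1 yeast strain, carrying an alteration in DNA damage repair or cell cycle control, was exposed to compounds; growth inhibition was measured relative to vehicle-treated controls.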

Assay [3] can be described thus: NCI Yeast Anticancer Drug Screen. Data for the sgs1 mgt1 strain (AID 161).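 Further: 0% = growth of cultures given vehicle only.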 The conditions noted are these: S. cerevisiae sgs1 mgt1 strain, hits give high values. The essentials:
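Growth of a repair-deficient yeast mutant was monitored after compound treatment and expressed as inhibition relative to vehicle-treated cultures.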

The nature of assay [4]: NCI Yeast Anticancer Drug Screen. Data for the cln2 rad14 strain (AID 165).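 Further: 0% = growth equal to vehicle treated cultures.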 The following applies: S. cerevisiae cln2 rad14 strain, hits give high values. Put shortly: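 Yeast carrying cln2 and rad14 alterations (cell cycle control and DNA damage repair) were exposed to compounds. Growth inhibition was measured against vehicle-treated controls.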
Assay [5] is described as follows: NCI Yeast Anticancer Drug Screen. Data for the bub3 strain (AID 167). The conditions noted are these: S. cerevisiae bub3 mutant strain, hits give high values. The essentials: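 Part of a panel of yeast mutants defective in DNA damage repair or cell cycle regulation. Each strain is grown with compound, and inhibition is calculated relative to solvent-treated cultures.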

A short description of assay [6]: NCI Yeast Anticancer Drug Screen. Data for the mlh1 rad18 strain (AID 175). The following applies: S. cerevisiae mlh1 rad18 strain growth inhibition, hits give high values. Put shortly: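 Growth inhibition of the yeast strain was measured after compound exposure and expressed relative to vehicle-treated controls. The strain carries defined defects in DNA damage repair.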

Where [7] appears, read: at 5.0 µM (retest, dose inferred, filed as 0.5).
[8] abbreviates: at 50.0 µM (retest, dose inferred, filed as 5.0).

On to `COc1ccc(CCBr)cc1`, for which the growth inhibition is -1% in assay [1] (setting [7]); -17% in assay [1] (setting [8]); 14.7% in assay [1] (at 50.0 µM); -23% in assay [2] (setting [7]); -13% in assay [2] (setting [8]); 14% in assay [2] (at 50.0 µM). Moreover, the growth inhibition is -15% in assay [3] (setting [7]); -7% in assay [3] (setting [8]); 22.2% in assay [3] (at 50.0 µM); 17% in assay [4] (setting [7]); -1% in assay [4] (setting [8]); 0.5% in assay [4] (at 50.0 µM). In addition, the growth inhibition in assay [5] (setting [7]) was -17%; in assay [5] (setting [8]), -7%; in assay [5] (at 50.0 µM) it was 18.1%; in assay [6] (setting [7]), -27%; in assay [6] (setting [8]) it was -41%; in assay [6] (at 50.0 µM), 15.2%.

With `COc1ccc2ccccc2c1/C=C/C(=O)c1ccccc1`, the growth inhibition is -3% in assay [1] (setting [7]); 34% in assay [1] (setting [8]); 54.6% in assay [1] (at 50.0 µM); 7% in assay [2] (setting [7]); 43% in assay [2] (setting [8]); 19.4% in assay [2] (at 50.0 µM). Also, the growth inhibition in assay [3] (setting [7]) is 11%; in assay [3] (setting [8]), 47%; in assay [3] (at 50.0 µM), 42.4%; in assay [4] (setting [7]), -19%; in assay [4] (setting [8]), 40%; in assay [4] (at 50.0 µM), 56.2%. Also, the growth inhibition in assay [5] (setting [7]) was -8%; in assay [5] (setting [8]), 58%; in assay [5] (at 50.0 µM), 46%; in assay [6] (setting [7]), 1%; in assay [6] (setting [8]), 72% (active); in assay [6] (at 50.0 µM), 46.4%.

In the case of `Cc1c(C)c(C[P+](CCP(c2ccccc2)c2ccccc2)(c2ccccc2)c2ccccc2)c(C)c(C)c1C[P+](CCP(c1ccccc1)c1ccccc1)(c1ccccc1)c1ccccc1`, the growth inhibition in assay [1] (setting [7]) is 18%; in assay [1] (setting [8]), 36%; in assay [1] (at 50.0 µM) it was 29.8%; in assay [2] (setting [7]) it was 11%; in assay [2] (setting [8]) it was 13%; in assay [2] (at 50.0 µM) it was 16.5%. Besides, the growth inhibition in assay [3] (setting [7]) is 7%; in assay [3] (setting [8]) it was 41%; in assay [3] (at 50.0 µM) it was 59.5%; in assay [4] (setting [7]), -14%; in assay [4] (setting [8]), 2%; in assay [4] (at 50.0 µM) it was -1.3%. The growth inhibition in assay [5] (setting [7]) is 14%; in assay [5] (setting [8]), 21%; in assay [5] (at 50.0 µM), -5.8%; in assay [6] (setting [7]), 13%; in assay [6] (setting [8]), 33%; in assay [6] (at 50.0 µM), 35.2%.

For `CC1=CCCc2c1cc1ccc3cccc4ccc2c1c34`, the growth inhibition in assay [1] (setting [7]) is 8%; in assay [1] (setting [8]), -6%; in assay [1] (at 50.0 µM), 49.5%; in assay [2] (setting [7]), -7%; in assay [2] (setting [8]) it was -8%; in assay [2] (at 50.0 µM), 79.7% (active). Further, the growth inhibition was -4% in assay [3] (setting [7]); 16% in assay [3] (setting [8]); 94.2% (active) in assay [3] (at 50.0 µM); -2% in assay [4] (setting [7]); -8% in assay [4] (setting [8]); 28.1% in assay [4] (at 50.0 µM). Besides, the growth inhibition in assay [5] (setting [7]) is -5%; in assay [5] (setting [8]), -10%; in assay [5] (at 50.0 µM) it was 91.2% (active); in assay [6] (setting [7]), -11%; in assay [6] (setting [8]), -6%; in assay [6] (at 50.0 µM) it was 89.8% (active).

Take `Cc1cc(C)c([O-])c(-[n+]2c(-c3ccccc3)cc(-c3ccccc3)cc2-c2ccccc2)c1`: the growth inhibition is 14% in assay [1] (setting [7]); 14% in assay [1] (setting [8]); 90.8% (active) in assay [1] (at 50.0 µM); 1% in assay [2] (setting [7]); 1% in assay [2] (setting [8]); 92.5% (active) in assay [2] (at 50.0 µM). Further, the growth inhibition in assay [3] (setting [7]) is 22%; in assay [3] (setting [8]) it was 22%; in assay [3] (at 50.0 µM), 91% (active); in assay [4] (setting [7]), -8%; in assay [4] (setting [8]), -8%; in assay [4] (at 50.0 µM), 89.8% (active). The growth inhibition is -2% in assay [5] (setting [7]); -2% in assay [5] (setting [8]); 92.2% (active) in assay [5] (at 50.0 µM); 3% in assay [6] (setting [7]); 3% in assay [6] (setting [8]); 89.7% (active) in assay [6] (at 50.0 µM).

For the compound `CCC1C(c2cccc(OC)c2O)c2cc3c(cc2OC1N1CCCC1)OCO3` (configuration not stated), the growth inhibition in assay [1] (setting [7]) was 21%; in assay [1] (setting [8]), 43%; in assay [1] (at 50.0 µM), -66.2%; in assay [2] (setting [7]), 22%; in assay [2] (setting [8]) it was 19%; in assay [2] (at 50.0 µM), -19.7%. Also, the growth inhibition in assay [3] (setting [7]) was 26%; in assay [3] (setting [8]), 25%; in assay [3] (at 50.0 µM), -52.7%; in assay [4] (setting [7]), 31%; in assay [4] (setting [8]), 45%; in assay [4] (at 50.0 µM), -28.6%. The growth inhibition was 17% in assay [5] (setting [7]); 26% in assay [5] (setting [8]); -5.3% in assay [5] (at 50.0 µM); 22% in assay [6] (setting [7]); 63% in assay [6] (setting [8]); -29.7% in assay [6] (at 50.0 µM).

With `COc1ccc(-c2c(C(=O)O)[nH]c3ccccc23)cc1`, the growth inhibition in assay [1] (setting [7]) is 38%; in assay [1] (setting [8]) it was 90% (active); in assay [1] (at 50.0 µM), 96.8% (active); in assay [2] (setting [7]), 12%; in assay [2] (setting [8]), 87% (active); in assay [2] (at 50.0 µM), 97.5% (active). Further, the growth inhibition is 35% in assay [3] (setting [7]); 98% (active) in assay [3] (setting [8]); 97.5% (active) in assay [3] (at 50.0 µM); 25% in assay [4] (setting [7]); 88% (active) in assay [4] (setting [8]); 98.5% (active) in assay [4] (at 50.0 µM). Further, the growth inhibition in assay [5] (setting [7]) was 58%; in assay [5] (setting [8]) it was 98% (active); in assay [5] (at 50.0 µM) it was 96.2% (active); in assay [6] (setting [7]), 65%; in assay [6] (setting [8]), 97% (active); in assay [6] (at 50.0 µM) it was 99% (active).

In the case of `C[n+]1c(-c2ccc(/C=N/NC(=O)c3ccc(C(=O)N/N=C/c4ccc(-c5cn6ccccc6[n+]5C)cc4)nc3)cc2)cn2ccccc21`, the growth inhibition is 35% in assay [1] (setting [7]); 99% (active) in assay [1] (setting [8]); 99.2% (active) in assay [1] (at 50.0 µM); 14% in assay [2] (setting [7]); 99% (active) in assay [2] (setting [8]); 98.8% (active) in assay [2] (at 50.0 µM). Moreover, the growth inhibition was 35% in assay [3] (setting [7]); 99% (active) in assay [3] (setting [8]); 98.8% (active) in assay [3] (at 50.0 µM); 34% in assay [4] (setting [7]); 99% (active) in assay [4] (setting [8]); 99% (active) in assay [4] (at 50.0 µM). The growth inhibition in assay [5] (setting [7]) is 24%; in assay [5] (setting [8]) it was 99% (active); in assay [5] (at 50.0 µM), 98.9% (active); in assay [6] (setting [7]) it was 50%; in assay [6] (setting [8]), 99% (active); in assay [6] (at 50.0 µM), 99.1% (active).

On to `COc1ccc(N=Nc2ccc3oc(=O)c(C(=O)Nc4ccccc4C)cc3c2)cc1`, for which the growth inhibition is 3% in assay [1] (setting [7]); 98% (active) in assay [1] (setting [8]); 96.8% (active) in assay [1] (at 50.0 µM); -18% in assay [2] (setting [7]); 97% (active) in assay [2] (setting [8]); 97% (active) in assay [2] (at 50.0 µM). For the same compound, the growth inhibition in assay [3] (setting [7]) was -8%; in assay [3] (setting [8]) it was 96% (active); in assay [3] (at 50.0 µM), 97.5% (active); in assay [4] (setting [7]), 1%; in assay [4] (setting [8]), 86% (active); in assay [4] (at 50.0 µM) it was 93% (active). Besides, the growth inhibition in assay [5] (setting [7]) was -5%; in assay [5] (setting [8]) it was 86% (active); in assay [5] (at 50.0 µM) it was 97.7% (active); in assay [6] (setting [7]), -2%; in assay [6] (setting [8]), 98% (active); in assay [6] (at 50.0 µM), 97.5% (active).
